The results in this text go back to PubChem BioAssay (EPA / NIEHS).

Calls of active or inactive are those of the source. Rule for the calls: active = hit-call score of the fitted dose curve at least 0.9, where 1 is the maximum; inactive = score below 0.9.

The nature of assay [1]: ATG_PXRE_CIS: Attagene CIS-FACTORIAL HepG2 Assay for human Pregnane X Receptor Element (PXRE) (AID 2282957). As to conditions: HepG2 Attagene CIS-FACTORIAL PXRE reporter, mRNA; actives raise or lower the signal. In short, it runs like this: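 HepG2 cells transiently transfected with cis-element-driven multiplexed reporter units; after 24 h chemical exposure, reporter mRNA measured by RT-PCR, 6-FAM labelling, HpaI digestion and capillary electrophoresis. Bidirectional fitting relative to DMSO.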

The nature of assay [2]: ATG_RORE_CIS: Attagene CIS-FACTORIAL HepG2 Assay for human RAR-related Orphan Receptor Element (RORE) (AID 2282959). The settings on record: HepG2 Attagene cis-factorial RORE reporter, mRNA; actives raise or lower the signal. In short, it runs like this:
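Transiently transfected HepG2 reporter cells were treated 24 h. Reporter transcripts were detected by RT-PCR and capillary electrophoresis, with bidirectional fitting against DMSO.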

A short description of assay [3]: ATG_Sox_CIS: Attagene CIS-FACTORIAL HepG2 Assay for human SRY-box transcription factor (SOX) (AID 2282960). The settings on record: HepG2 Attagene cis-factorial SOX reporter, mRNA; actives raise or lower the signal. In short, it runs like this:
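Gain- or loss-of-signal endpoint, fitted bidirectionally with DMSO as negative control. Based on reporter mRNA from transfected HepG2 cells harvested 24 h post-treatment and quantified via RT-PCR and capillary electrophoresis.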

The target in assay [4] is Transcription factor Sp1 (Homo sapiens) (UniProt P08047). Kind of assay: ATG_Sp1_CIS: Attagene CIS-FACTORIAL HepG2 Assay for human Specificity Protein 1 (Sp1) (AID 2282961). The settings on record: HepG2 Sp1 cis-reporter transcription, actives raise or lower the signal. In short, it runs like this:
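Endpoint reflects endogenous Sp1 transcriptional activity, not an exogenous fusion protein: HepG2 cells with transfected cis-regulated reporters, 24 h dosing, RT-PCR/capillary electrophoresis mRNA read-out, DMSO-normalised bidirectional fit.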

Assay [5] can be described thus: ATG_SREBP_CIS: Attagene CIS-FACTORIAL HepG2 Assay for human Sterol Regulatory Element Binding (SREBP) (AID 2282962). As to conditions: HepG2 Attagene cis-factorial SREBP reporter, mRNA; actives raise or lower the signal. An outline of the steps: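 HepG2 cells transiently transfected with multiplexed cis-promoter reporter units sensing endogenous transcription factors; reporter mRNA measured 24 h after dosing by RT-PCR, 6-FAM labeling, HpaI digestion and capillary electrophoresis. Bidirectional fit versus DMSO.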

Assay [6] can be described thus: ATG_TA_CIS: Attagene CIS-FACTORIAL HepG2 Assay for human TA Basal Promoter (AID 2282964). The settings on record: HepG2 Attagene CIS-factorial TA basal promoter reporter; actives raise or lower the signal. In short, it runs like this:
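HepG2 cells transiently transfected with multiplexed cis-promoter reporter units, dosed 24 h. Reporter mRNA measured by RT-PCR, 6-FAM labelling, HpaI digestion and capillary electrophoresis; bidirectional fit versus DMSO baseline, serving as background control.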

A short description of assay [7]: ATG_TCF_b_cat_CIS: Attagene CIS-FACTORIAL HepG2 Assay for human T-Cell-Factor with beta-catenin (TCF/b-cat) (AID 2282965). The settings on record: HepG2 TCF/beta-catenin cis-reporter transcription, actives raise or lower the signal. In short, it runs like this:
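Endogenous TCF/LEF activity read as reporter transcript level via RT-PCR and capillary electrophoresis fluorescence in transfected HepG2, 24 h exposure; gain or loss of signal fitted against DMSO controls.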

Assay [8] is described as follows: ATG_PPRE_CIS: Attagene CIS-FACTORIAL HepG2 Assay for human Peroxisome Proliferator-activated Response Element (PPRE) (AID 2282958). The settings on record: HepG2 PPRE cis-element reporter, Attagene transcription factor profiling; actives raise or lower the signal. An outline of the steps: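 Measured endpoint: PPRE-controlled reporter mRNA, detected by RT-PCR and capillary electrophoresis fluorescence, from transiently transfected HepG2 cells 24 h after dosing. Curves fitted in both directions using DMSO baseline.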

For assay [9], the target named is Signal transducer and activator of transcription 3 (Homo sapiens) (UniProt P40763). Put plainly: ATG_STAT3_CIS: Attagene CIS-FACTORIAL HepG2 Assay for human Signal Transducer and Activator of Transcription 3 (STAT3) (AID 2282963). The settings on record: HepG2, Attagene cis-factorial STAT3 reporter transcription; actives raise or lower the signal. In short, it runs like this:
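Endogenous STAT3-responsive cis-element activity was read in transiently transfected HepG2 cells after 24 h treatment. Reporter transcripts were quantified via RT-PCR and capillary electrophoresis, with DMSO as negative control and bidirectional curve fitting.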

Signal transducer and activator of transcription 3 (Homo sapiens), sequence (P40763 whole entry, looked up): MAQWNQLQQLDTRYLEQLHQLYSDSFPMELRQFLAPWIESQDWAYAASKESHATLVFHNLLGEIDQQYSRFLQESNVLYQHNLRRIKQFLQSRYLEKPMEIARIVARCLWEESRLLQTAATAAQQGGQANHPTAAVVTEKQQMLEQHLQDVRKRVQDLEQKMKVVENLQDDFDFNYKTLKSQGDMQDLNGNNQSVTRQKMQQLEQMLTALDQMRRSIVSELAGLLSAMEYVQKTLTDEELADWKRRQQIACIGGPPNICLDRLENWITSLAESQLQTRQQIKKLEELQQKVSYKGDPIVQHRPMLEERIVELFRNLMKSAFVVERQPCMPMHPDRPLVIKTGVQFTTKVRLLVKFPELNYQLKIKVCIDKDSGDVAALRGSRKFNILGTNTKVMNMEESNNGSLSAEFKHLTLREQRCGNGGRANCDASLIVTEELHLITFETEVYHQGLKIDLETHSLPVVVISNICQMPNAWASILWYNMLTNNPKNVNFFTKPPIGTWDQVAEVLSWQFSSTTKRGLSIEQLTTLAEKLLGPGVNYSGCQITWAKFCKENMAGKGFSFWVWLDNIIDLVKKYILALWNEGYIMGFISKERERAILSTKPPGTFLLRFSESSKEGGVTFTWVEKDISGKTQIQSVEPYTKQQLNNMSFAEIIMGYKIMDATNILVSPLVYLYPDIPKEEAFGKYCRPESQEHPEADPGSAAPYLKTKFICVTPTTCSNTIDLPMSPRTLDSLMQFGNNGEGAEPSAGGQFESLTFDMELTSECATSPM
Transcription factor Sp1 (Homo sapiens), sequence (P08047 whole entry, looked up, the tested form may be a part): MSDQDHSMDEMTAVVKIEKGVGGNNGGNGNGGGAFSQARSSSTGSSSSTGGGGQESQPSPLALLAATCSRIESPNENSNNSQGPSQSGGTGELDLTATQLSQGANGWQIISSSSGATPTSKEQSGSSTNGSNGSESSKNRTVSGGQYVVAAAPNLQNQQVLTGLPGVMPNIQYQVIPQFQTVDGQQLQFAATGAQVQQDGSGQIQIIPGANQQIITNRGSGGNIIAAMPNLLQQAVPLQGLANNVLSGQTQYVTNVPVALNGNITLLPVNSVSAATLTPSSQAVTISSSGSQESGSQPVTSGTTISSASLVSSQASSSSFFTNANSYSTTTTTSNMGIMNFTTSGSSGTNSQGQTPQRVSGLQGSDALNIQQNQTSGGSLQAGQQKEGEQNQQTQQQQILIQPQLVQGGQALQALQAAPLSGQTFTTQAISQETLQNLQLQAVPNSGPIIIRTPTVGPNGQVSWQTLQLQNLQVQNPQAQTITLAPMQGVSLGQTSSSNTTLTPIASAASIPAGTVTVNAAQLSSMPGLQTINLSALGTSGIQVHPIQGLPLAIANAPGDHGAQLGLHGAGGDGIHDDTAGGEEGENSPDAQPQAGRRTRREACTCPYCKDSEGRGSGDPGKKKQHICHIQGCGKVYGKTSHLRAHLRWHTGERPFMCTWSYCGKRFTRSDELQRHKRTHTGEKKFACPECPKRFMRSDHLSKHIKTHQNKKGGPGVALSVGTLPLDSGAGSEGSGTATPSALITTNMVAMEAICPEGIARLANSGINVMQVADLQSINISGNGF

Broadly, the AC50 is the concentration giving half of the maximal activity seen. As to `CO[Si](C)(OC)c1ccccc1`, in assay [1], the AC50 was 2.95 µM (active). The call in assay [2], in assay [3], in [4], in [5], in assay [6] and in [7] was inactive.
As for `Cc1ccc(S)cc1`, the call in assay [8], in assay [2], in assay [3], in [4], in [5] and in assay [9] was inactive. In assay [7], the AC50 was 24.4 µM (active).
`O=C(O)c1ccc([N+](=O)[O-])cc1`: the call in assay [1], in [2], in assay [3], in assay [4], in [5] and in assay [9] was inactive. In addition, the compound was called inactive in [6] and in assay [7].
In the case of `Cc1ccc(C(C)C)cc1O`, the AC50 in assay [1] is 14.2 µM (active). The call in assay [2], in [3], in [4], in [5], in [9] and in assay [6] was inactive. The outcome in assay [7] was inactive.
Turning to `Nc1ccc(F)c([N+](=O)[O-])c1`, the call in assay [1], in assay [8], in [2], in [3], in [5] and in assay [9] was inactive. Further, the compound was called inactive in assay [6] and in assay [7].
For the compound `CCCCCCCCCCCCCCCC(=O)OC[C@H](O)[C@H]1OC(=O)C(O)=C1O`, the half-maximal activity concentration (AC50) in [1] was 38.2 µM (active); in assay [3] it was 150 µM (active); in assay [5], 100 µM (active); in assay [7] it was 168 µM (active). Moreover, the compound was classed as inactive in assay [8], in [2], in assay [4], in [9] and in [6].
Turning to `OCCN1CCNCC1`, the compound was classed as inactive in [1], in assay [8], in [3], in [4], in [5] and in assay [9]. For the same compound, the call in assay [6] and in [7] was inactive.
As to `O=C1CCc2ccccc2O1`, the outcome in assay [1], in [8], in assay [3], in assay [4], in assay [5] and in assay [9] was inactive. The outcome in assay [6] and in [7] was inactive.
Consider `CC1(C)CCC(C)(C)c2cc(C(=O)Nc3ccc(C(=O)O)cc3)ccc21`, for which the AC50 in [1] was 53.9 µM (active); in assay [8], 43.7 µM (active); in [2] it was 32.7 µM (active); in assay [6], 27.7 µM (active); in assay [7] it was 48.2 µM (active). Also, the call in [3], in [4] and in [5] was inactive.
Take `c1cc(C(c2ccc(OCC3CO3)cc2)c2ccc(OCC3CO3)cc2)ccc1OCC1CO1` (stereo not drawn): the compound was classed as inactive in assay [1] and in assay [2]. For the same compound, the AC50 in assay [8] was 100 µM (active); in [3], 9.7 µM (active); in [5] it was 26.3 µM (active); in assay [9], 66.3 µM (active); in [6] it was 19.8 µM (active); in [7], 8.93 µM (active).
Consider `CCCC/C=C\CCCCCCCCCC=O`, for which the compound was called inactive in [1], in [8], in [2], in assay [3], in assay [5] and in [9]. Further, the result in assay [6] and in assay [7] was inactive.
On to `O=Cc1ccc(Cl)c([N+](=O)[O-])c1`, for which the AC50 was 67.5 µM (active) in assay [1]; 109 µM (active) in [3]; 146 µM (active) in [4]; 137 µM (active) in assay [5]; 65.1 µM (active) in assay [7]. Besides, the call in assay [8], in assay [2] and in assay [6] was inactive.
`O=c1cc(-c2ccccc2)oc2cc(O)cc(O)c12`: the call in assay [1], in [3], in assay [5], in [9], in assay [6] and in assay [7] was inactive. Also, the AC50 in assay [8] is 4.28 µM (active).
As for `CCCCO`, the call in assay [1], in assay [3], in assay [4], in assay [5], in assay [9] and in assay [6] was inactive. Further, the result in assay [7] was inactive.
Turning to `CC1CC(OC(=O)c2ccccc2O)CC(C)(C)C1` (stereo not drawn), the compound was classed as inactive in assay [8], in assay [2], in assay [3], in assay [4], in [5] and in assay [9]. Moreover, the call in assay [6] and in assay [7] was inactive.
On to `CCCC(=O)c1cc(O)c(O)cc1O`, for which the result in assay [1], in [8], in assay [2], in assay [3], in assay [4] and in assay [5] was inactive. The result in [9], in assay [6] and in assay [7] was inactive.
Regarding `CC(=O)C(C)=O`, the AC50 in assay [1] was 26.5 µM (active). The call in assay [2], in assay [3], in assay [5], in [9], in assay [6] and in assay [7] was inactive.
In the case of `Cc1c(N(C)C)c(=O)n(-c2ccccc2)n1C`, the AC50 in assay [1] was 153 µM (active). The compound was called inactive in [2], in assay [3], in [5], in assay [9], in [6] and in assay [7].
Regarding `CC(C)(CO)[N+](=O)[O-]`, the call in [1], in [2], in assay [3], in [4], in assay [5] and in [9] was inactive. For the same compound, the outcome in [6] and in assay [7] was inactive.
With `COc1ccc(OC)c(OC)c1`, the compound was called inactive in assay [1], in [3], in assay [4], in assay [5], in assay [9] and in assay [6]. Further, the call in assay [7] was inactive.
Consider `C=CC(C)(O)CCC=C(C)CCC=C(C)C` (stereo not drawn), for which the AC50 in [1] was 9.06 µM (active); in assay [3], 148 µM (active); in [4] it was 161 µM (active); in [5] it was 114 µM (active); in assay [6], 146 µM (active). Besides, the outcome in [8], in assay [2] and in [7] was inactive.
On to `CC(C)CCCCCCCOC(=O)c1ccc(C(=O)OCCCCCCCC(C)C)c(C(=O)OCCCCCCCC(C)C)c1`, for which the AC50 in [1] is 42.7 µM (active). For the same compound, the result in assay [2], in [3], in assay [4], in [5], in [9] and in assay [6] was inactive. Further, the result in assay [7] was inactive.
As to `O=C1O[C@@H]2[C@@H](O)[C@H](O)O[C@@H]2[C@H]1O`, the call in [1], in assay [2], in [3], in assay [4], in [5] and in assay [9] was inactive. In addition, the result in assay [6] and in assay [7] was inactive.
For `O=c1[nH]nnc2ccccc12`, the result in assay [1], in [8], in assay [2], in assay [3], in assay [4] and in assay [5] was inactive. Also, the compound was called inactive in [9] and in assay [7].
Regarding `NC(=O)NC1NC(=O)NC1=O` (stereo not drawn), the compound was called inactive in [8], in [2], in assay [3], in [5], in assay [9] and in assay [6]. Moreover, the compound was called inactive in assay [7].
As for `CC(=O)O[C@H](CC(=O)[O-])C[N+](C)(C)C`, the call in assay [8], in assay [2], in [3], in assay [5], in [9] and in assay [7] was inactive.
Regarding `NC(=O)c1ccccc1Cl`, the AC50 in assay [1] is 40.7 µM (active); in assay [3] it was 68.9 µM (active); in assay [4], 41.1 µM (active); in assay [7], 65.8 µM (active). The outcome in assay [8], in assay [2], in assay [5] and in assay [6] was inactive.
